The list is not random: actives were taken first. Their share in the collection is about 0.97%.
CtBP-E1A blk: blocks the CtBP interaction with E1A. activity change, % (test concentration not listed). AlphaScreen GST-E1A/His-CtBP binding, 1536-well; stronger effect = lower value. 340,000 tested, 0.49% active
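In 5 uL wells, 23 nL compound meets equimolar GST-E1A and His-CtBP (5X stock 125 nM each) for 2 h, 37 °C. Beads (5X, 50 ug/mL) then 1 h, 37 °C, dark.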
CCT chaperon mod: cytosolic chaperonin activity modulation. purified chaperonin ATPase assay, HTRF ADP detection, 30 min. 360,000 tested, 0.3% active. activity change, % (concentration not given with the values), hits read low; in the data active means activity change below about -30%
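ATPase activity: ADP formed was measured by HTRF Transcreener (665/615 nm ratio) after 30 min at 37 deg C with 10 uM ATP. Compounds screened at one 76 uM concentration against 40 or 20 nM TRiC in Tris pH 7.4/KCl/MgCl2/DTT buffer.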
Eya2 inh: inhibitors of human Eya2 phosphatase activity | O00167 | recombinant Eya2, OMFP fluorescence dephosphorylation (OMFP is methylfluorescein phosphate) | Potency, µM (highest dose often 76.9 µM), for inactives: at the highest dose activity, negative = inhibition, actives largely listed as inhibitors | 330,000 tested, 0.006% active | AID 488837; active means well fitted inhibition curve with a large enough effect; inconclusive means small, poorly fitted or top-dose-only effect, or effect the other way; further: potency means the concentration at half of the fitted maximal effect
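Eya2 (0.2 uM) preincubated 10 min at ambient with compound, then OMFP substrate added at 50 uM; 10 min reaction in 50 mM HEPES pH 7.5, 50 mM NaCl, 5 uM MgCl2, 0.05% BSA, 1 mM DTT. Fluorescence read at Ex 485/Em 525 nm.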
PI4K2A block: PI4K2A (human) kinase inhibition; Q9BTU6; purified PI4K2A, ADP-Glo luminescence, 1 h; stronger effect = lower value; activity change, negative = inhibition, % at 76.9 µM; 420,000 tested, 0.13% active; in the data active means activity change below about -50%; inconclusive means mostly about -30% to -49%;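 further: -100% = wells without enzyme as full effect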
Target sequence (Q9BTU6 whole entry, looked up): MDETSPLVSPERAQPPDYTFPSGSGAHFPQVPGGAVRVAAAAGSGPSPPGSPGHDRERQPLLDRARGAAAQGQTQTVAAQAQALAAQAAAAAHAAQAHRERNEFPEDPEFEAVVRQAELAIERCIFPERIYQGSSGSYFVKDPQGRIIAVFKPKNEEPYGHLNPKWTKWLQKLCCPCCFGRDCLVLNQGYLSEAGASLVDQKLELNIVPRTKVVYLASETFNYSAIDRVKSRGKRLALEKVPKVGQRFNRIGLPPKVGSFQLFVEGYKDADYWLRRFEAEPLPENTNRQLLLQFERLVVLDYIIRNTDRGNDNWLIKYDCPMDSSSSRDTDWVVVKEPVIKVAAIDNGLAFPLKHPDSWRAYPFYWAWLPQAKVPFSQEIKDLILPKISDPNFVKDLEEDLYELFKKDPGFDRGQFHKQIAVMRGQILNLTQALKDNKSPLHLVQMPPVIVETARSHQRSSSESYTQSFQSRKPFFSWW
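In this quantitative HTS, ADP production by PI4K2A was quantified luminescently after 1 h at ambient temperature; 100 microM adenosine served as plate-quality control.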
Six1-Eya2 inh: inhibitors of human Six1/Eya2 interaction; Q15475+O00167; AlphaScreen GST-Six1/His-Eya2 binding, biochemical; stronger effect = lower value; activity change, % (test concentration not listed); 360,000 tested, 0.56% active; AID 651725
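AlphaScreen with GST-Six1 and His-Eya2 (5X mix: 250 nM and 500 nM), glutathione donor and nickel acceptor beads; buffer 50 mM Tris pH 8.0, 300 mM NaCl, 1 mM TCEP; 1 h at 37 C in the dark.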
Starred values were filed as active, the others as inactive; i = inactive; ? = inconclusive; . = not tested or not shown; [ ] = remark or other dose. Unless noted, no stated cut-off is given here; in the data, active means activity change below about -65%; inconclusive means mostly about -30% to -63%; inactive means weaker than that. Unless noted, on the % scale 0 is the no-effect control and ±100 the full control effect.

SMILES | CtBP-E1A blk | CCT chaperon mod | Eya2 inh | PI4K2A block | Six1-Eya2 inh
Oc1ccc(CN2CCN(Cc3ccccc3)CC2)c2cccnc12 | -98* | 2 | -3% | -8 | -93*
Cc1cccc(NC(=O)c2cccc(NC(=O)c3ccccc3)c2)n1 | 1 | 1 | -18% | 0 | -6
Cc1ccc(-n2c(=O)[nH]c3cc(C(=O)NCc4ccccc4)ccc3c2=O)cc1 | . | . | . | 2 | .
COc1cccc(Cn2ncc3c4sc(B(O)O)cc4n(C)c3c2=O)c1 | . | . | 1% | . | .
Cc1cc(NC(c2ccc(Cl)cc2)c2ccc3cccnc3c2O)no1 (configuration not stated) | ? | -8 | 9% | 6 | -66*
O=C(CNC(=O)c1ccncc1)N/N=C/c1ccc(O)cc1O | . | 0 | -1% | 2 | -90*
CSc1cccc(NC(=O)C2CCCN(C(=O)c3cnn(-c4ccc(F)cc4)c3-n3cccc3)C2)c1 (configuration not stated) | . | . | . | -5 | .
CCOC(=O)C1CCN(CCC(=O)Nc2ccccc2OC)CC1 | . | . | . | -3 | .
COc1ccc(-c2cn3c(n2)sc2cc(C(=O)NCc4ccccc4)ccc23)cc1 | . | . | . | -10 | .
CCS(=O)(=O)N1CCc2cc(C(=O)Nc3cc([N+](=O)[O-])ccc3C)ccc21 | . | . | . | 0 | .
Cc1ccc2nc(N3CCC(C(=O)N4CCN(c5cccc(C)c5C)CC4)CC3)[nH]c2c1 | . | . | . | -5 | .
Cc1cccc(-c2nc(CCNC(=O)c3ccccc3Br)cs2)c1 | . | . | . | -1 | .
CCOc1cc2c(cc1OCC)C(c1c(F)cccc1Cl)CC(=O)N2 (configuration not stated) | . | . | . | 0 | .
COc1ccccc1NC(=O)CSc1ccc2nnc(-c3cccnc3)n2n1 | -77* | 1 | -11% | -4 | -70*
OCc1ccnc2c(O)cccc12 | -92* | 0 | -11% | ? | -89*
COc1cc(/C=N/NC(=O)CN(Cc2ccco2)S(=O)(=O)c2ccccc2)ccc1O | -92* | -2 | -7% | 3 | -82*
COc1ccc(-n2c3c(cc(C#N)c2=O)C(=O)CCC3)cc1 | -4 | -34* | -7% | -3 | 9
CC(Oc1ccc(Br)cc1)C(=O)Nc1nc(-c2ccccn2)cs1 (configuration not stated) | ? | -7 | 1% | -5 | -73*
CC12CCC(C(=O)N/N=C/c3ccc(O)cc3O)(OC1=O)C2(C)C (configuration not stated) | -88* | 1 | 2% | 0 | -68*
CCOc1c(N2CCOCC2)cnn(C)c1=O | . | . | . | -1 | .
COc1cccc(-c2nnc(SCC(=O)Nc3ccc(Oc4ccccc4)cc3)n2Cc2ccco2)c1 | . | . | . | -3 | .
CCOc1ccccc1NC(=O)CSc1ccc2nnc(-c3cccnc3)n2n1 | -85* | 0 | 0% | 3 | -79*
CN=c1scc(-c2cccs2)n1/N=C/c1ccc(O)c(O)c1O | -88* | 2 | 0% | ? | -77*
Cc1c(NC(=S)N/N=C/c2ccc(O)cc2)c(=O)n(-c2ccccc2)n1C | 2 | -3 | -3% | 7 | 2
O=[N+]([O-])c1ccc(O)c2ncccc12 | -96* | -3 | 2% | -20 | -91*
SMILES | CtBP-E1A blk | CCT chaperon mod | Eya2 inh | PI4K2A block | Six1-Eya2 inh
C/C(=N\NC(=O)c1ccc(Cl)cc1)c1ccccn1 | ? | -1 | 9% | -3 | -90*
O=Cc1ccc(OC(=O)c2cccnc2)cc1 | -10 | -2 | -3% | -4 | -65*
CC(=O)NC(=S)Nc1sc2c(c1C#N)CCCCC2 | 0 | -31* | -7% | ? | -3
COc1ccc(C(=O)OCCN2CCN(C3CN(Cc4cn(Cc5ccccc5Cl)nn4)S(=O)(=O)C3)CC2)cc1OC (configuration not stated) | . | . | . | -6 | .
CCOc1ccc(/C=C2\SC(=O)N(CCNC(=O)C3COc4ccccc4O3)C2=O)cc1OC (configuration not stated) | -3 | -35* | -30% | -3 | -11
CCOc1ccc(/C=C/c2nc3ccccc3n2S(=O)(=O)c2cccc(Cl)c2)cc1 | . | . | . | -70* | .
Cc1cccc(NC(=O)c2ccc(OC3CSC3)cc2)c1 | 5 | 0 | 8% | -50* | 1
Fc1ccc(Nc2ncnc3onc(-c4cccc(Cl)c4)c23)c(F)c1 | . | . | . | 4 | .
Cc1ccc(S(=O)(=O)CCC(=O)Nc2nc(-c3ccccn3)cs2)cc1 | -73* | 0 | 3% | 0 | ?
C=CCC(CC=C)(CNC(=O)C(=O)Nc1cccc(C(F)(F)F)c1)c1ccccc1 | . | . | . | -4 | .
CN(CC(=O)Nc1ccc(F)c(F)c1)S(=O)(=O)c1cccs1 | 5 | -40* | -10% | 0 | -1
CC(=NCc1cccnc1)C1=C(O)c2ccccc2C1=O | -4 | 0 | -12% | -54* | -3
CCCC(=O)O[C@]1(C(=O)CC)CC[C@H]2[C@@H]3CCC4=CC(=O)CC[C@]4(C)[C@H]3[C@@H](O)C[C@@]21C | . | . | . | -1 | .
COc1cc(C=NO)nc(-c2ccccn2)c1 | 3 | -2 | . | ? | -92*
Cc1nc2c(C(=O)NCCC3=CCCCC3)c[nH]n2c(=O)c1Cl | -5 | -39* | -6% | 3 | -4
COc1ccc(NC(=O)Nc2ccc3c(c2)C(=O)N([C@H](C)CO)C[C@H](C)[C@@H](CN(C)C(=O)Nc2ccccc2)O3)cc1 | -67* | -1 | 6% | -2 | ?
COc1ccccc1OC(C)C(=O)N1CCc2ccccc21 (configuration not stated) | 6 | -1 | 9% | -2 | 8
Cc1ccc(-c2ccccc2C#N)cc1 | . | . | . | -2 | .
CCC(NC(=O)c1cccc2c1C(=O)N(Cc1cccnc1)C2)c1ccccc1 (configuration not stated) | . | . | . | -4 | .
C[C@@H]1CN([C@H](C)CO)C(=O)CCCn2cc(nn2)CO[C@H]1CN(C)S(=O)(=O)c1ccccc1F | 1 | 0 | . | 2 | 5
O=C(Nc1nc(-c2ccccn2)cs1)c1ccc(-c2ccccc2F)o1 | -70* | 0 | 3% | -1 | ?
CCOC(=O)Cc1c(C)nc2c(C#N)c[nH]n2c1=O | ? | -6 | 3% | 8 | ?
CCc1ccc(NC(=O)CSc2nc3ccsc3c(=O)n2C(C)CC)cc1 (configuration not stated) | . | . | . | -4 | .
COc1cccc(N2CCN(C(=O)CCc3nnc4ccc(N5CCCC5)nn34)CC2)c1 | -4 | -42* | 4% | 2 | -6
C[C@H]1NCc2cc(-c3ccc4c(=O)c(C(=O)O)cn(C5CC5)c4c3OC(F)F)ccc21 | . | . | . | i | .
Cc1nn(Cc2noc(C(=O)NC(C)c3ccccc3)n2)c(C)c1Br (configuration not stated) | . | . | . | 2 | .
CCOC(=O)C(O)c1ccccc1 (configuration not stated) | . | . | . | -2 | .
CN1/C(=C/C=C/c2n(C)c3cc([N+](=O)[O-])c([N+](=O)[O-])cc3[n+]2C)C(C)(C)c2ccccc21 | ? | 2 | . | -75* | ?
c1ccc2nc(-c3nc4ccccc4[nH]3)ccc2c1 | -2 | 0 | -7% | -66* | 0
COc1ccc(/C=N/Nc2cc(C)nc(-n3nc(C)cc3C)n2)cc1 | -17 | -2 | -18% | -3 | -28

Screening results: PubChem BioAssay, National Center for Advancing Translational Sciences (NCATS)
